A selection: hits, their analogues and other compounds. The true share with any hit is near 3.3%.
SSB-PriA inh – inhibitors of Klebsiella pneumoniae PriA binding to SSB C-terminal tail, primary screen, biochemical, AlphaScreen; AID 1272365, 2023; AlphaScreen SSBct-PriA binding, biotinylated peptide; inhibition, % at 33 µM; 430,000 tested, 0.6% active; in the data active means inhibition mostly above about 37%, no sharp cut-off; inactive means mostly below about 20%
Bead autofluor – counter-screen for toxin protease inhibitors: compound fluorescence. compound autofluorescence counterscreen, microsphere flow cytometry; stronger effect = higher value. fluorescence intensity (no concentration beside the values). 360,000 tested, 3.1% active; in the data active means fluorescence intensity above about 16000; inconclusive means no clear call, values can overlap the other calls
MazF activator – activators of E. coli MazEF toxin-antitoxin RNase, primary screen, biochemical, fluorescence, uHTS | Endoribonuclease toxin MazF (Escherichia coli (strain K12)), P0AE70 | FAM/BHQ RNA-DNA oligo cleavage fluorescence, 5 h | activation, % at 20 µM | 350,000 tested, 0.32% active; in the data active means activation above about 50%
BoNT-A LC inh2 – BoNT/A light chain protease inhibitors, primary screen, biochemical, flow cytometry, MLPCN library; 360,000 tested, 0.17% active; inhibition, % at 10 µM; multiplex microsphere protease substrate cleavage; Botulinum neurotoxin type A light chain protease (Clostridium botulinum A str. ATCC 3502); AID 588499, 2011
Anthrax LF inh2 – Bacillus anthracis LF protease inhibitors, primary screen, biochemical, multiplex microsphere, MLPCN library; Lethal factor (Bacillus anthracis), P15917; inhibition, % at 10 µM; AID 588501, 2011; multiplex microsphere protease cleavage assay; 360,000 tested, 0.12% active
Target sequence (P15917 whole entry, looked up): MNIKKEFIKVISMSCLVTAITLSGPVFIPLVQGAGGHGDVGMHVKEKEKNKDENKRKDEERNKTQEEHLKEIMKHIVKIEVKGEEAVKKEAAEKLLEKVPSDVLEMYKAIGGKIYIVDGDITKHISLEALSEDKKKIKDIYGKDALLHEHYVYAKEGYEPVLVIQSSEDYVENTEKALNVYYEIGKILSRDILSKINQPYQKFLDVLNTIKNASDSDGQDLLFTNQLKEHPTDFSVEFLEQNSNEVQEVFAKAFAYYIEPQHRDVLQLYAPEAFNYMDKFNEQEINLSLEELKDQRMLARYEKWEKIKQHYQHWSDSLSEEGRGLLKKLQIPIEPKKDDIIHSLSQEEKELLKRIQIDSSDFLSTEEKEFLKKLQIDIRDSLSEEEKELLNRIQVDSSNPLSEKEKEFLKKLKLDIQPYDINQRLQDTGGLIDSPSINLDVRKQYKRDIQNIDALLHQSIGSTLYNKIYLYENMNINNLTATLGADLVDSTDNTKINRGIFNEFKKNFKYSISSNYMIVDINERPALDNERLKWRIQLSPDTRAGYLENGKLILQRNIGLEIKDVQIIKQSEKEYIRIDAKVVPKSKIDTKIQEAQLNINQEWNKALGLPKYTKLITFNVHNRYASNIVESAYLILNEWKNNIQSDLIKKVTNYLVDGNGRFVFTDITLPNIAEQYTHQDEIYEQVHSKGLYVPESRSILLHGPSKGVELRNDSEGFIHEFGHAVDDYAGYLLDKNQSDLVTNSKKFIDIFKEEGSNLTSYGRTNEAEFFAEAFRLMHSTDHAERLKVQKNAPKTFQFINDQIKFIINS
BoNT F protease – BoNT/F light chain protease inhibitors, primary screen, biochemical, flow cytometry, MLPCN library. Multiplex microsphere protease cleavage assay. 360,000 tested, 0.22% active. Botulinum neurotoxin type F light chain protease (Clostridium botulinum). AID 588497, 2011. inhibition, % at 10 µM; in the data active means inhibition above about 35%, passing the limit was not always enough; inconclusive means no clear call, values can overlap the other calls
A number is an active result; 0 = inactive; ? = inconclusive; - = not tested or not shown. Unless noted, no stated cut-off is given here; in the data, active means inhibition above about 30%; inconclusive means no clear call, values can overlap the other calls; inactive means below that.

SMILES	SSB-PriA inh	Bead autofluor	MazF activator	BoNT-A LC inh2	Anthrax LF inh2	BoNT F protease
O=C(Nc1cnoc1)[C@@H]1CC=CCC1	0	-	-	-	-	-
Cc1cc(C(=O)NCCn2ncc3c(N4CCN(c5ncccn5)CC4)ncnc32)no1	0	-	-	-	-	-
COc1cccc(N=Nc2ccc3ccccc3c2O)c1	0	0	76	0	0	0
CCC(=O)c1cn(CC(=O)Nc2ccccc2Cl)c2ccccc12	0	0	54.3	0	0	?
Cn1c(=O)c2c(ncn2CC(=O)Nc2nc(-c3ccccc3Cl)cs2)n(C)c1=O	0	0	74	0	0	0
CCOC(=O)N1CCN(C(=O)c2cccc([N+](=O)[O-])c2C)CC1	0	-	-	-	-	-
CCN(CC)CCN1C(=O)C(=O)C(=C(O)c2c(C)[nH]c(C(=O)OC)c2C)C1c1ccc(C)o1 (configuration not stated)	0	-	-	-	-	-
O=C(/C=C/Nc1ccccc1)c1ccccc1	0	0	0	0	0	0
O=C(Cc1cccs1)Nc1ccc(S(=O)(=O)N2CCCC2)cc1	0	0	0	0	0	0
CCN(CC)c1ccc(/C=C(\C#N)C(=O)c2ccc(Br)cc2)cc1	0	97679	0	49.0	46.5	61.3
CC(=O)Nc1ccc(S(=O)(=O)c2c(N)n(CCN3CCOCC3)c3nc4ccccc4nc23)cc1	0	0	0	0	0	0
COc1ccc(NC(=O)c2ccc(C(=O)c3cc(OC)ccc3OC)cc2)cc1	0	20895	0	0	0	0
CCOC(=O)CCCCC(=O)c1[nH]c(=O)[nH]c1CSc1nc(-c2ccccc2)c(C#N)c(=O)[nH]1	0	0	0	0	0	0
O=C(Nc1cccnc1)Nc1ccc(Br)cc1Cl	0	16594	0	0	0	0
Cc1cc(NC(=O)CSc2nnc(-c3ccncc3)n2Cc2ccccc2)n(-c2ccccc2)n1	0	0	0	?	0	?
CCOC(=O)c1c(-c2ccc(C)o2)csc1NC(=S)NC(=O)c1cccs1	0	0	0	0	0	0
Cc1cc(OC2CCN(C(=O)Cc3ccsc3)CC2)cc(=O)o1	0	-	-	-	-	-
Cc1nnsc1C(=O)NCCn1ccc(-c2ccccn2)n1	0	-	-	-	-	-
CCOc1c(C(=O)CC)cc2c(C)cc(=O)oc2c1C	0	16306	0	0	0	0
CC(C)OC(=O)CSc1nnc(-c2ccc(Cl)cc2Cl)n1N	0	22841	0	0	0	0
CCOC(=O)CSc1nnc(-c2ccc(NS(=O)(=O)c3ccc(C)cc3)cc2)o1	0	20276	0	0	0	0
O=C(NC[C@H]1CCCN1c1ccccc1)c1ccncc1	0	-	-	-	-	-
COc1ccc(CC(=O)N2CCNC2=O)cc1	0	19689	0	0	0	0
COc1ccc(CNC(=O)C2CC(c3ccc(F)cc3)=NO2)cc1 (configuration not stated)	0	22739	0	0	0	0
O=C(c1cc(-c2ccco2)on1)N1CCN(C(c2ccccc2)c2ccccc2)CC1	0	21890	0	0	0	0
SMILES	SSB-PriA inh	Bead autofluor	MazF activator	BoNT-A LC inh2	Anthrax LF inh2	BoNT F protease
COc1cc(C(=O)NC(=S)NNC(=O)c2cnccn2)cc(OC)c1OC	81.8	0	0	0	0	0
CCOC(=O)c1cnc(-n2[nH]c(C)cc2=O)[nH]c1=O	93	0	0	0	0	0
CCC(C)c1ccccc1NC(=O)COC(=O)c1ccc(C)c(NC(=O)c2ccco2)c1 (configuration not stated)	0	21016	0	0	0	0
CN1CCN(N=Cc2c3ccccc3c(Cl)c3ccccc23)CC1	53	-	-	-	-	-
Cc1c(C(c2ccccc2F)c2c(C)n(C)n(-c3ccccc3)c2=O)c(=O)n(-c2ccccc2)n1C	0	-	-	-	-	-
O=C(OCCNC(=O)c1ccc2ccccc2n1)c1ccc(F)cc1	0	16884	0	?	0	0
Clc1ccc(-n2c(SC/C=C/c3ccccc3)nnc2-c2cccnc2)cc1	0	0	0	0	0	0
CC(=NNc1ccccc1)c1c(O)[nH]c(=O)[nH]c1=O	0	-	-	-	-	-
CCOC(=O)c1c(NC(=O)CC(C)C)sc(C(C)=O)c1C	0	0	0	0	0	0
CN(C)CCCNc1cc(O)c2ncccc2c1	48	0	0	0	0	0

Source: PubChem BioAssay (several laboratories)
